Assay results: PubChem BioAssay (NCATS)
Several values for one entry are separate records, joined by “and”; a condition that tells them apart may be missing. Equal values may be shown once. Inconclusive results are not listed. Activity calls are given as the source filed them. Unless noted, the call rests on the fitted dose curve; in most records, active means well fitted curve in the direction sought with a large enough effect; inconclusive means small, poorly fitted or top-dose-only effect, or another doubt; inactive means no such curve, though single readings can be large; an effect the other way counts as inactive or inconclusive. Where a SMILES comes first, the peptide text is derived from it. Bridges are numbered along the chain shown (N, C = ends). [ ]: non-standard residue; d: D form. The star is where a group is joined. X1 = CC[C@@H](C)[C@@H](N)C1=N[C@H](C(=O)*)CS1; d(aIle) = CC[C@H](C)[C@@H](N)C(=O)O; pGlu = O=C1CC[C@@H](C(=O)O)N1; dOrn = NCCC[C@@H](N)C(=O)O; X2 = CC[C@H](C)CCCCC(=O)*; Dab = NCC[C@H](N)C(=O)O

Assays:
[1] = qHTS Assay for Identifying Gametocytocidal Compounds (AID 743244);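 further: actives lower the fluorescent signal which means gametocytes are killed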; settings: P. falciparum 3D7 stage III-V gametocytes, alamarBlue, 72 h; max response: hits give low values
In short: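 In this qHTS viability screen, late-stage 3D7 gametocytes are incubated with compound for 72 h, then with alamarBlue for 24 h; reduced resorufin fluorescence marks killing.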

[2] = qHTS assay to identify small molecule inhibitors of chordoma cells - UCH-1 (AID 1259355); further: nearly all actives have a fitted effect of over 55% in size
In short: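 Cells (800/well) were seeded and left overnight at 37 C, 5% CO2, then treated with drugs at 15 concentrations plus a combination mix of auranofin, camptothecin, doxorubicin, rubitecan and topotecan. Viability after 48hr was read by CellTiter-Glo luminescence.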

[3] = qHTS assay to identify small molecule inhibitors of chordoma cells - UCH-2 (AID 1259356); further: series mostly up to about 46 µM
[4] = qHTS assay for small molecule agonists of the antioxidant response element (ARE) signaling pathway measured by Nrf2-dependant transcriptional activity - cell viability counter screen (AID 720653; active means well fitted curve in the direction sought with a large enough effect in the repeat runs; an effect the other way counts as inactive or inconclusive); settings: ARE-bla HepG2 viability, CellTiter-Glo ATP luminescence, 16 h; hits give low values
In short: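 ARE-bla HepG2 cells treated with compounds for 16 h at 37C; this counter screen measures viability as intracellular ATP by CellTiter-Glo luminescence after 30 min at room temperature.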

[5] = qHTS assay for cell viability of the p53RE-bla HCT-116 cell line (AID 743292); further: nearly all actives have a fitted effect of over 55% in size
In short: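 In this qHTS counter-screen, metabolically competent p53RE-bla HCT-116 cells were counted via their ATP content. Compounds were applied for 16 h at 37 C and luciferase-coupled luminescence was measured.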
On the % scale 0 is the no-effect control and ±100 the full control effect.

CCCCCCCCCCCCOCCCN
inactive: max response [1] -2.81% | Potency [2] | Potency [3]

CC(CC=O)CCCC(C)(C)O (centres undefined)
inactive: max response [1] 6.46% | Potency [2] | Potency [3]

O=C(OCc1ccccc1)c1cccnc1
inactive: max response [1] -1.85% | Potency [2] | Potency [3]

C[C@H](NCCc1ccc(O)cc1)[C@H](O)c1ccc(O)cc1
inactive: max response [1] 10.2% | Potency [2] | Potency [3]

CC1(C)S[C@@H]2[C@H](N3C(=O)C(c4ccccc4)NC3(C)C)C(=O)N2[C@H]1C(=O)O (some centres undefined)
inactive: max response [1] 5.31% | Potency [2] | Potency [3]

C=CCOc1ccc(CC(=O)O)cc1Cl
inactive: max response [1] 22.7% | Potency [2] | Potency [3]

COc1c(O[C@@H]2O[C@H](CO)[C@@H](O)[C@H](O)[C@H]2O)cc2c(c1OC)-c1ccc(SC)c(=O)cc1[C@@H](NC(C)=O)CC2
inactive: max response [1] 22% | Potency [2] | Potency [3]

O=C1NC(=O)[C@H]2[C@@H]1[C@@H]1C=C[C@H]2C1
inactive: max response [1] -6.7% | Potency [2] | Potency [3]

Nc1ccc(N=Nc2ccccc2)c(N)n1
inactive: max response [4] -11.4% and -26.2% | max response [1] -8.48% | outcome [5] | Potency [2] | Potency [3]

CO[C@@H]1[C@H](OC(=O)/C=C/C=C/C=C/C=C/C(=O)O)CC[C@]2(CO2)[C@H]1[C@@]1(C)O[C@@H]1CC=C(C)C
inactive: max response [4] 8.65% | max response [1] -5.74% | outcome [5] | Potency [2] | Potency [3]

CC[C@@H](C)[C@@H](N)C1=N[C@H](C(=O)N[C@@H](CC(C)C)C(=O)N[C@@H](CCC(=O)O)C(=O)N[C@@H](C(=O)N[C@@H]2CCCCNC(=O)[C@@H](CC(N)=O)NC(=O)[C@@H](CC(=O)O)NC(=O)[C@@H](Cc3cnc[nH]3)NC(=O)[C@@H](Cc3ccccc3)NC(=O)[C@@H]([C@H](C)CC)NC(=O)[C@@H](CCCN)NC2=O)[C@@H](C)CC)CS1 (X1-LE[d(aIle)][dK][dOrn][dI][dF][dH][dD][dN]; lactam 4-C)
inactive: max response [1] 17.8% and -1.65% | Potency [2] | Potency [3]

CCC(C(=O)NC(N)=O)c1ccccc1 (centres undefined)
inactive: max response [1] 7.61% | Potency [2] | Potency [3]

CC(=O)[C@@]1(O)CC[C@H]2[C@@H]3C=C(Cl)C4=CC(=O)[C@@H]5C[C@@H]5[C@]4(C)[C@H]3CC[C@@]21C
inactive: max response [1] 3.29% | Potency [2] | Potency [3]

CN[C@@H]1[C@@H](O)[C@@H](O[C@@H]2[C@@H](O)[C@H](OC3OC(CN)=CCC3N)[C@@H](N)C[C@H]2N)OC[C@]1(C)O (some centres undefined)
inactive: max response [1] -3.17% | Potency [2] | Potency [3]

CC[C@H](C)[C@H](NC(=O)[C@H](Cc1ccccc1)NC(=O)[C@H](C)NC(=O)[C@H](CC(=O)O)NC(=O)[C@H](CCCCN)NC(=O)[C@H](CO)NC(=O)[C@@H]1CCCN1C(=O)[C@@H]1CCC(=O)N1)C(=O)NCC(=O)N[C@@H](CC(C)C)C(=O)N[C@@H](CCSC)C(N)=O ([pGlu]PSKDAFIGLM-NH2)
inactive: max response [1] 13.3% | Potency [2] | Potency [3]

CC(C)(C)C(=O)OCC(=O)[C@H]1CC[C@H]2[C@@H]3CCC4=CC(=O)CC[C@]4(C)[C@H]3CC[C@]12C
inactive: max response [1] 6.08% | Potency [2] | Potency [3]

NC[C@@H]1CC[C@@H](N)[C@@H](O[C@H]2[C@H](O)[C@@H](O[C@H]3O[C@H](CO)[C@@H](O)[C@H](N)[C@H]3O)[C@H](N)C[C@@H]2N)O1
inactive: max response [1] 4.25% | Potency [2] | Potency [3]

H-RKDVY-OH
inactive: max response [1] -13.7% | Potency [2] | Potency [3]

CN1CCc2c(c3ccccc3n2Cc2ccccc2)C1
inactive: max response [1] 9.99% | Potency [2] | Potency [3]

CC[C@H](C)CCCCC(=O)N[C@@H](CCN)C(=O)N[C@H](C(=O)N[C@@H](CCN)C(=O)N[C@H]1CCNC(=O)[C@@H]([C@H](C)O)NC(=O)[C@H](CCN)NC(=O)[C@H](CCN)NC(=O)[C@H](CC(C)C)NC(=O)[C@@H](CC(C)C)NC(=O)[C@H](CCN)NC1=O)[C@@H](C)O (X2-[Dab]T[Dab][Dab][Dab][dL]L[Dab][Dab][dT]; lactam 4-C)
inactive: max response [1] -2.93% | Potency [2] | Potency [3]

CCN1C(=O)NC(c2ccccc2)C1=O (centres undefined)
inactive: max response [1] 13.2% | Potency [2] | Potency [3]

CC(=O)N[C@@H]1C(O[C@H]2O[C@H](C(=O)O)C(O)[C@H](O)[C@H]2O)[C@H](O)[C@@H](CO)O[C@H]1O[C@@H]1C(C(=O)O)O[C@@H](O[C@H]2[C@H](O)[C@@H](CO)OC(O)[C@@H]2NC(C)=O)[C@H](O)[C@H]1O (some centres undefined)
inactive: max response [1] -1.86% | Potency [2] | Potency [3]

C[Si](C)(C)O[Si](C)(C)C
inactive: max response [4] -6.75% | max response [1] 4.27% | outcome [5] | Potency [2] | Potency [3]

CC(=O)Oc1cccc2c1C(=O)c1c(OC(C)=O)cc(C(=O)O)cc1C2=O
inactive: max response [1] -7.57% | Potency [2] | Potency [3]

O=C(OC[C@H]1O[C@](O)(COC(=O)c2cccnc2)[C@@H](OC(=O)c2cccnc2)[C@@H]1OC(=O)c1cccnc1)c1cccnc1
inactive: max response [1] -9.26% | Potency [2] | Potency [3]

CC(=O)O[C@@H]1CC2CCC1(C)C2(C)C (some centres undefined)
inactive: max response [1] 7.45% | Potency [2] | Potency [3]

C=CC(=O)O
inactive: max response [1] -1.82% | Potency [2] | Potency [3]

OC[C@H]1O[C@@H](O[C@H]2[C@H](O)[C@@H](O)[C@H](O)O[C@@H]2CO)[C@H](O)[C@@H](O)[C@@H]1O
inactive: max response [1] 2.58% | Potency [2] | Potency [3]

CC(C)CN(C[C@@H](O)[C@H](Cc1ccccc1)NC(=O)O[C@@H]1CCOC1)S(=O)(=O)c1ccc(N)cc1
inactive: max response [1] 12.1% | Potency [2] | Potency [3]

CC(=O)Oc1cc(C(F)(F)F)ccc1C(=O)O
inactive: max response [1] 17% | Potency [2] | Potency [3]

CO/N=C(\C(=O)N[C@@H]1C(=O)N2C(C(=O)O)=CCS[C@H]12)c1csc(N)n1
inactive: max response [1] 5.71% | Potency [2] | Potency [3]
